In PubChem BioAssay (NCI):
The panel holds about 83,000 compounds, 20% with a hit somewhere; the sample as a whole holds those more often.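 The test compound was applied at a single concentration to cells in 96-well plates for 48 hours, and percent growth was recorded.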 Calls of active or inactive are those of the source. The calls were made as follows: active = growth percent below 10; inactive = the rest.

Key:
Assay in all cases: NCI-60 one-dose screen, 48 h (100 = growth as untreated, 0 = no growth, -100 = all killed)
Conditions in all cases: 10 µM unless noted
HCT-15 colon = system: HCT-15 colon
HT29 colon = system: HT29 colon
SNB-75 CNS = system: SNB-75 CNS
SNB-19 CNS = system: SNB-19 CNS
U251 CNS = system: U251 CNS
PC-3 prostate = system: PC-3 prostate
SK-MEL-5 melanoma = system: SK-MEL-5 melanoma
UACC-62 melanoma = system: UACC-62 melanoma
LOX IMVI melanoma = system: LOX IMVI melanoma
SK-MEL-28 melanoma = system: SK-MEL-28 melanoma
SK-MEL-2 melanoma = system: SK-MEL-2 melanoma
EKVX NSCLC = system: EKVX NSCLC
SN12C renal = system: SN12C renal
UO-31 renal = system: UO-31 renal
TK-10 renal = system: TK-10 renal
ACHN renal = system: ACHN renal
A498 renal = system: A498 renal
CCRF-CEM leukemia = system: CCRF-CEM leukemia
MOLT-4 leukemia = system: MOLT-4 leukemia

Measured: growth

CSc1nc(N)nc2c1ncn2C
inactive: HCT-15 colon 102% | HT29 colon 87.1% | SNB-75 CNS 96.4% | SNB-19 CNS 110% | U251 CNS 95.4% | PC-3 prostate 72.5% | SK-MEL-5 melanoma 100% | UACC-62 melanoma 102% | LOX IMVI melanoma 92.6% | SK-MEL-28 melanoma 109% | SK-MEL-2 melanoma 92.3% | EKVX NSCLC 94.2% | SN12C renal 97.6% | UO-31 renal 94.6% | TK-10 renal 93.5% | ACHN renal 106% | A498 renal 119% | CCRF-CEM leukemia 98.3% | MOLT-4 leukemia 87.6%

CCOc1ccccc1C(=O)N1CCN(c2cc(Cl)cc(Cl)c2)CC1
inactive: HCT-15 colon 11.2% | SNB-75 CNS 34.3% | SNB-19 CNS 24% | U251 CNS 12.5% | PC-3 prostate 10.6% | UACC-62 melanoma 19.5% | LOX IMVI melanoma 17.7% | SK-MEL-28 melanoma 54.7% | SK-MEL-2 melanoma 18.5% | EKVX NSCLC 34.1% | SN12C renal 25.7% | UO-31 renal 24.9% | TK-10 renal 55.5% | ACHN renal 21.9%
active: HT29 colon -27.4% | SK-MEL-5 melanoma -44.1% | A498 renal 6.38% | CCRF-CEM leukemia 7.43% | MOLT-4 leukemia 7.37%

O=C(Nc1ccc(F)cc1)Nc1ccc(Cl)c([N+](=O)[O-])c1
inactive: HCT-15 colon 11.1% | HT29 colon 13.6% | SNB-75 CNS 46.7% | SNB-19 CNS 21.5% | U251 CNS 15.5% | SK-MEL-5 melanoma 22% | UACC-62 melanoma 15.9% | SK-MEL-28 melanoma 22.6% | EKVX NSCLC 15.8% | SN12C renal 15.8% | TK-10 renal 16.6% | A498 renal 25.7% | CCRF-CEM leukemia 18.6%
active: PC-3 prostate 6.25% | LOX IMVI melanoma 9.41% | SK-MEL-2 melanoma 2.67% | UO-31 renal 8.43% | ACHN renal 4.79% | MOLT-4 leukemia 5.48%

Cc1ccc2oc(=O)cc(C3C(C#N)=C(N)Oc4c3ccc3ccccc43)c2c1 (stereo not drawn)
inactive: HCT-15 colon 51.1% | HT29 colon 38.8% | SNB-75 CNS 67.5% | SNB-19 CNS 84.9% | U251 CNS 82.8% | PC-3 prostate 55.6% | SK-MEL-5 melanoma 61.1% | UACC-62 melanoma 61.4% | LOX IMVI melanoma 75.4% | SK-MEL-28 melanoma 86.2% | SK-MEL-2 melanoma 66.2% | EKVX NSCLC 77.6% | SN12C renal 92.6% | UO-31 renal 72.3% | TK-10 renal 91.9% | ACHN renal 99% | A498 renal 89.1% | CCRF-CEM leukemia 81.9% | MOLT-4 leukemia 46.3%

Nc1nc(Cl)c2c(C(F)(F)F)cn(CC3CCNCC3)c2n1
inactive: HCT-15 colon 35.6% | HT29 colon 19.7% | SNB-75 CNS 97.6% | SNB-19 CNS 61.5% | U251 CNS 45% | PC-3 prostate 93.2% | SK-MEL-5 melanoma 94.9% | UACC-62 melanoma 86.8% | SK-MEL-28 melanoma 83.6% | SK-MEL-2 melanoma 87.9% | EKVX NSCLC 88.8% | SN12C renal 85.7% | UO-31 renal 91.6% | TK-10 renal 91.5% | ACHN renal 104% | A498 renal 107% | CCRF-CEM leukemia 51.9% | MOLT-4 leukemia 45.8%
active: LOX IMVI melanoma -12.9%

CN(C)c1ccc2cc(-c3nc4ccccc4s3)c(N)nc2c1
active: CCRF-CEM leukemia 6.43%
inactive: HCT-15 colon 41% | HT29 colon 23.9% | SNB-75 CNS 63.9% | SNB-19 CNS 60.7% | U251 CNS 33.2% | PC-3 prostate 20.2% | SK-MEL-5 melanoma 58.7% | UACC-62 melanoma 95.5% | LOX IMVI melanoma 85.3% | SK-MEL-28 melanoma 98.3% | SK-MEL-2 melanoma 51.5% | EKVX NSCLC 67.7% | SN12C renal 48.5% | UO-31 renal 51.8% | TK-10 renal 111% | ACHN renal 102% | A498 renal 38.2% | MOLT-4 leukemia 22.4%

OC(COc1ccccc1Cl)CN1CCN(c2ccc(Cl)cc2)CC1 (stereo not drawn)
inactive: HCT-15 colon 90.5% | HT29 colon 113% | SNB-75 CNS 83.3% | SNB-19 CNS 111% | U251 CNS 99.5% | PC-3 prostate 85.1% | SK-MEL-5 melanoma 104% | UACC-62 melanoma 95.9% | LOX IMVI melanoma 104% | SK-MEL-28 melanoma 103% | SK-MEL-2 melanoma 126% | EKVX NSCLC 106% | SN12C renal 106% | UO-31 renal 81.7% | TK-10 renal 117% | ACHN renal 94.6% | A498 renal 78.6% | CCRF-CEM leukemia 46% | MOLT-4 leukemia 95.3%

C/C(=N/NC(=O)Cn1c2ccccc2c2ccncc21)c1cccs1
inactive: HCT-15 colon 99.8% | HT29 colon 89.5% | SNB-75 CNS 104% | SNB-19 CNS 94.9% | U251 CNS 97.5% | PC-3 prostate 99.2% | SK-MEL-5 melanoma 99.4% | UACC-62 melanoma 95.8% | LOX IMVI melanoma 104% | SK-MEL-28 melanoma 108% | SK-MEL-2 melanoma 96.6% | EKVX NSCLC 103% | SN12C renal 104% | UO-31 renal 94.5% | TK-10 renal 127% | ACHN renal 103% | A498 renal 86.5% | CCRF-CEM leukemia 91.1% | MOLT-4 leukemia 83.1%

CC(C)(C)NC(C1=CC(C)(C)c2ccccc2C1=O)c1ccccc1 (stereo not drawn)
active: HCT-15 colon -58.7% | HT29 colon -60.2% | U251 CNS -67.7% | PC-3 prostate -79% | SK-MEL-5 melanoma 3.82% | UACC-62 melanoma -23.5% | LOX IMVI melanoma -66% | SK-MEL-28 melanoma -10.5% | SK-MEL-2 melanoma -65.1% | EKVX NSCLC -1.1% | SN12C renal -14.3% | UO-31 renal -97.4% | TK-10 renal -6.87% | ACHN renal -10.5% | CCRF-CEM leukemia -5.2% | MOLT-4 leukemia -47.4%
inactive: SNB-75 CNS 16.3% | SNB-19 CNS 25% | A498 renal 45.1%

COc1ccc(N)c(S)c1
inactive: HCT-15 colon 97% | HT29 colon 100% | SNB-75 CNS 84.6% | SNB-19 CNS 100% | U251 CNS 93.8% | PC-3 prostate 73.4% | SK-MEL-5 melanoma 91.5% | UACC-62 melanoma 93.5% | LOX IMVI melanoma 92.3% | SK-MEL-28 melanoma 113% | SK-MEL-2 melanoma 108% | EKVX NSCLC 91.7% | SN12C renal 94.4% | UO-31 renal 78.9% | TK-10 renal 105% | ACHN renal 98.2% | A498 renal 112% | CCRF-CEM leukemia 98.2% | MOLT-4 leukemia 91%

Cn1c2ccccc2c2ssc(=S)c21
inactive: HCT-15 colon 92.1% | HT29 colon 110% | SNB-75 CNS 99.3% | SNB-19 CNS 100% | U251 CNS 96.2% | PC-3 prostate 101% | SK-MEL-5 melanoma 89.8% | UACC-62 melanoma 95.8% | LOX IMVI melanoma 91.9% | SK-MEL-28 melanoma 108% | SK-MEL-2 melanoma 92.8% | EKVX NSCLC 39.5% | SN12C renal 116% | UO-31 renal 84% | TK-10 renal 111% | ACHN renal 114% | A498 renal 86.1% | CCRF-CEM leukemia 116% | MOLT-4 leukemia 75.5%

O=[N+]([O-])c1cccc2cc(S(=O)(=O)O)ccc12
inactive: HCT-15 colon 103% | HT29 colon 87.5% | SNB-75 CNS 118% | SNB-19 CNS 106% | U251 CNS 94.7% | PC-3 prostate 84% | SK-MEL-5 melanoma 103% | UACC-62 melanoma 100% | LOX IMVI melanoma 92.1% | SK-MEL-28 melanoma 111% | SK-MEL-2 melanoma 101% | EKVX NSCLC 96.2% | SN12C renal 98% | UO-31 renal 92.2% | TK-10 renal 94% | ACHN renal 112% | A498 renal 115% | CCRF-CEM leukemia 94.6% | MOLT-4 leukemia 85.5%

COc1ccc(SC2c3ccc(O)cc3Oc3nc(N)c(C#N)c(N)c32)cc1 (stereo not drawn)
inactive: HCT-15 colon 85% | HT29 colon 101% | SNB-75 CNS 84.7% | SNB-19 CNS 78.6% | U251 CNS 60.9% | PC-3 prostate 56.1% | SK-MEL-5 melanoma 55.7% | UACC-62 melanoma 105% | LOX IMVI melanoma 33.7% | SK-MEL-28 melanoma 106% | SK-MEL-2 melanoma 98.1% | EKVX NSCLC 79% | SN12C renal 54.3% | UO-31 renal 71.1% | TK-10 renal 73% | ACHN renal 97.7% | A498 renal 84.7% | CCRF-CEM leukemia 31.8% | MOLT-4 leukemia 67.7%

CN(C)c1ncc(C#Cc2c(F)cccc2F)c2ccccc12
inactive: HCT-15 colon 88.1% | HT29 colon 70.6% | SNB-75 CNS 108% | SNB-19 CNS 88.8% | U251 CNS 80% | PC-3 prostate 75.7% | SK-MEL-5 melanoma 83.5% | UACC-62 melanoma 71.4% | LOX IMVI melanoma 85.2% | SK-MEL-28 melanoma 102% | SK-MEL-2 melanoma 81.5% | EKVX NSCLC 74.8% | SN12C renal 78.8% | UO-31 renal 54.8% | TK-10 renal 112% | ACHN renal 96.3% | A498 renal 100% | CCRF-CEM leukemia 96.3% | MOLT-4 leukemia 80.8%

Nc1ccc(S(=O)(=O)Nc2cc(I)cc(I)c2)cc1
inactive: HCT-15 colon 112% | HT29 colon 107% | SNB-75 CNS 97.6% | SNB-19 CNS 116% | U251 CNS 106% | PC-3 prostate 97.2% | SK-MEL-5 melanoma 105% | UACC-62 melanoma 107% | LOX IMVI melanoma 104% | SK-MEL-28 melanoma 105% | SK-MEL-2 melanoma 97.7% | EKVX NSCLC 124% | SN12C renal 115% | UO-31 renal 99.7% | TK-10 renal 107% | ACHN renal 120% | A498 renal 77.7%
active: CCRF-CEM leukemia -9.38% | MOLT-4 leukemia -69.4%

Cc1cc[n+](CCCC[n+]2ccc(C)cc2)cc1
inactive: HCT-15 colon 93% | HT29 colon 113% | SNB-75 CNS 106% | SNB-19 CNS 107% | U251 CNS 102% | PC-3 prostate 88.7% | SK-MEL-5 melanoma 99.2% | UACC-62 melanoma 97.5% | LOX IMVI melanoma 94.4% | SK-MEL-28 melanoma 105% | SK-MEL-2 melanoma 124% | EKVX NSCLC 97.2% | SN12C renal 97.4% | UO-31 renal 96% | TK-10 renal 107% | ACHN renal 104% | A498 renal 121% | CCRF-CEM leukemia 91.7% | MOLT-4 leukemia 91.1%

COc1cc(NC(C)CCCN2C(=O)c3ccccc3C2=O)c2nccc(C)c2c1OC (stereo not drawn)
active: CCRF-CEM leukemia -14.2% | MOLT-4 leukemia -44.2%
inactive: HCT-15 colon 102% | HT29 colon 107% | SNB-75 CNS 102% | SNB-19 CNS 109% | U251 CNS 101% | PC-3 prostate 58.6% | SK-MEL-5 melanoma 69.5% | UACC-62 melanoma 84% | LOX IMVI melanoma 82.8% | SK-MEL-28 melanoma 113% | SK-MEL-2 melanoma 87.6% | EKVX NSCLC 98.4% | SN12C renal 126% | UO-31 renal 80.9% | TK-10 renal 122% | ACHN renal 110% | A498 renal 92.9%
